Casp6 inh = human caspase-6 inhibitors, primary screen, biochemical, VEID-R110 fluorescence, single point, set 2; P55212; purified caspase-6, Z-VEID-R110 cleavage fluorescence; inhibition, % at 12.5 µM; actives 0.53% (n = 350,000); AID 686996, 2013;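 active = mean inhibition across replicates at least about 35%, with every replicate also reaching that limit, limit read from the data; inconclusive = only one of the two criteria met; inactive = neither criterion met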
Target sequence (P55212 24-179 limits assumed): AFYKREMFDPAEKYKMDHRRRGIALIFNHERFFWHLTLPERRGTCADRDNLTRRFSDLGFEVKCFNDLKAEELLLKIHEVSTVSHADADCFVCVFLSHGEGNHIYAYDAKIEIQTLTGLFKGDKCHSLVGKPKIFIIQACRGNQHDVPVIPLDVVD
Target sequence (P55212 194-293 limits assumed): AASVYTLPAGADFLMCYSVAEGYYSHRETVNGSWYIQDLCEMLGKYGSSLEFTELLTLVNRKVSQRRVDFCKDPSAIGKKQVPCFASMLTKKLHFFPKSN
ALR inh = inhibitors of human ALR sulfhydryl oxidase, primary screen, biochemical, H2O2 detection, HRP-luminol luminescence, single point | actives 3.8% (n = 290,000) | purified ALR, DTT oxidation | FAD-linked sulfhydryl oxidase ALR (Homo sapiens), P55789 | inhibition, % (test concentration not listed);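 active = mean replicate inhibition above about 79%, with every replicate also reaching it, limit read from the data; inconclusive = only one of the two criteria met; inactive = mean below limit and not every replicate reaching it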
Target sequence (P55789 whole entry, looked up): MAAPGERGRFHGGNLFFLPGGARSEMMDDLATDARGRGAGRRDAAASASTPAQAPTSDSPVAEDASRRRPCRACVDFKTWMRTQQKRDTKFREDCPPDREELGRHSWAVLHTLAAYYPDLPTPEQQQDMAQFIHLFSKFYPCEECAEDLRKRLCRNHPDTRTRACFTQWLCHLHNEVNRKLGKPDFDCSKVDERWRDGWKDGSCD
PglD DTNB = C. jejuni PglD acetyltransferase inhibitors, primary screen, biochemical, DTNB colorimetric, single point | purified PglD enzyme, DTNB colorimetric CoA detection | UDP-N-acetylbacillosamine N-acetyltransferase PglD (Campylobacter jejuni) | AID 602405, 2012 | inhibition, % at 12.5 µM | actives 0.098% (n = 360,000); in the data active = inhibition above about 16%, passing the limit was not always enough; inconclusive = no clear call, values can overlap the other calls
HIV Env fusion = inhibitors of HIV-1 Env-driven cell-cell fusion, primary screen, HeLa-JRFL effector, CEM21 target cells, luciferase; actives 1.1% (n = 360,000); AID 651610, 2012; inhibition, % at 12.3 µM;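 active = mean replicate inhibition score of at least 50 and every replicate individually at or above 50; inconclusive = only one of the two criteria met; inactive = mean below 50 and not all replicates reaching 50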
F508del corr = F508del CFTR correction, initial screen, CFBE line, single point; CFBE cells, YFP halide quenching; stimulated with forskolin plus potentiator P3; % fluorescence drop versus neutral controls; activity (quench increase), % at 7.58 µM; actives 0.36% (n = 350,000);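 active = mean added fluorescence quench of at least 8% versus neutral control, with both replicates also reaching 8%; inconclusive = only one of the mean or replicate conditions met; inactive = mean below 8% and not both replicates reaching 8%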;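 also: cells transiently co-express mutant CFTR-F508del with the halide-sensitive YFP; corrector assay measuring rescue of mutant channel to the surface after 24 h compound exposure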
NSD2 HMT inh = NSD2 histone methyltransferase inhibitors, primary screen, biochemical, AlphaScreen, single concentration, set 2 | Histone-lysine N-methyltransferase NSD2 (Homo sapiens), O96028 | NSD2 peptide methylation, 120 min | inhibition, % at 12.5 µM | actives 0.54% (n = 310,000); in the data active = inhibition above about 50%
Each line names hits and unclear results; the compound was inactive in the other large screens. Sampled rows, rich in hits. Any-hit rate of the full collection: about 4.1%.

CC(C)(C)N1C(=O)[C@H]2[C@@H](c3ccc(Br)cc3)N3C(=O)N(c4cccc(Cl)c4)C(=O)[C@@]3(Cc3ccccc3)[C@H]2C1=O	none (no result: NSD2 HMT inh)
CC(C)(C)c1ccc(NC(=O)C2=CC=CN3CCS(=O)(=O)N=C23)cc1	none (no result: HIV Env fusion)
CCCCn1cnc2c(c(CC#N)nn2-c2ccccc2)c1=N	F508del corr 9.4 (no result: ALR inh, PglD DTNB)
C[n+]1c2n(c3ccccc31)N=C(c1ccc(-c3ccccc3)cc1)CS2	ALR inh 99, HIV Env fusion 66 (no result: PglD DTNB)
CC(C)(C)c1ccc(C(=O)NNc2cc(N3CCCCC3)nc(N3CCCCC3)n2)cc1	none (no result: Casp6 inh, F508del corr, NSD2 HMT inh)
COc1cccc(C2C3=C(CCCC3=O)Nc3[nH]n(-c4ccccc4)c(=O)c32)c1 (stereo unspecified)	ALR inh 78.4 (no result: PglD DTNB)
Cc1cnc(SCCc2ccncc2)nc1C	ALR inh 98.6 (no result: Casp6 inh, PglD DTNB, HIV Env fusion, F508del corr, NSD2 HMT inh)
O=C(CSc1ccccc1)N1CCN(c2ccccc2)CC1	none (no result: Casp6 inh, HIV Env fusion, F508del corr)
CCOC(=O)/C(C#N)=C/c1c(N2CCN(c3cccc(Cl)c3)CC2)nc2c(C)cccn2c1=O	Casp6 inh 53 (no result: ALR inh, NSD2 HMT inh)
O=C1Nc2ccccc2N=C(c2ccc3c(c2)OCO3)C1N(C(=O)c1ccc2ccccc2c1)C1CC1 (stereo unspecified)	HIV Env fusion 56 (no result: ALR inh, NSD2 HMT inh)
Cc1ccc2nc(C)cc(C(=O)NC3CCCCCC3)c2c1	none
Cc1ccc(NC(=O)CSCC(=O)Nc2ccccc2N2CCCC2)cc1	ALR inh 99 (no result: PglD DTNB)
Cc1ccccc1S(=O)(=O)NC(=O)C1(C)CCN1C(=O)CCc1cccs1 (stereo unspecified)	none (no result: ALR inh)
Cc1oc(-c2ccccc2Cl)nc1CSCC(=O)NC1CC1	ALR inh 98 (no result: Casp6 inh, F508del corr)
COc1ccc(C(=O)Nc2ccccc2N2CCCC2)cc1S(=O)(=O)N1CCOCC1	ALR inh 98 (no result: HIV Env fusion)
C[C@H](CO)N1C[C@H](C)[C@@H](CN(C)Cc2ccc(-c3ccccc3)cc2)Oc2ccc(NC(=O)Nc3ccc4c(c3)OCO4)cc2CC1=O	none (no result: ALR inh, NSD2 HMT inh)
COc1cc(/C=N/NC(=O)C2CCN(CC(O)COCc3ccccc3)CC2)cc(OC)c1OC (stereo unspecified)	none (no result: NSD2 HMT inh)
Clc1ccc2c(c1)-c1ccccc1C1=NCCN12	F508del corr 8.3 (no result: ALR inh, PglD DTNB)
CC#CCCCC(=O)Nc1cccc(C(=O)O)c1	ALR inh 90 (no result: Casp6 inh, F508del corr)
COc1ccc(-c2nn(-c3ccccc3)cc2/C=N/N2C(=O)CSC2=S)cc1	HIV Env fusion 66.8 (no result: Casp6 inh, F508del corr)
O=C(N/N=C/c1c(O)ccc2ccccc12)c1ccc(CO)nc1	F508del corr 14
O=C(C[C@@H]1CC[C@H]2[C@@H](COC[C@@H](O)CN2S(=O)(=O)c2ccccc2)O1)NCCN1CCCCC1	none (no result: ALR inh, NSD2 HMT inh)
O=C(CSc1nc2sc3c(c2c(=O)n1-c1ccccc1)CCCC3)NCc1ccco1	HIV Env fusion 66.3 (no result: ALR inh, NSD2 HMT inh)
O=C(C[C@H]1CC[C@H]2[C@@H](COC[C@@H](O)CN2C(=O)c2ccccc2)O1)N1CCOCC1	none (no result: ALR inh, NSD2 HMT inh)
CC(=O)c1cccc(NC(=O)CSc2ccc(-c3ccco3)nn2)c1	none
Cc1ccc(S(=O)(=O)N2CC3(O)CN(C(=O)OC(C)C)N(C(=O)OC(C)C)CC3(OC(=O)Nc3cccs3)C2)cc1 (stereo unspecified)	none (no result: ALR inh, NSD2 HMT inh)
S=c1nc(-c2ccccc2)n(Cc2cccnc2)c2c1CCCC2	ALR inh 94.2 (no result: Casp6 inh, PglD DTNB, HIV Env fusion, F508del corr, NSD2 HMT inh)
O=C(CCN1C(=O)c2ccccc2S1(=O)=O)N1CCN(c2ccc(F)cc2)CC1	none (no result: PglD DTNB)
CC1CCCC(C)N1/N=C/c1ccc(C(=O)O)cc1 (stereo unspecified)	none
C=CCSc1nnc2c(n1)OC(c1ccco1)Nc1ccccc1-2 (stereo unspecified)	ALR inh 98 (no result: PglD DTNB, F508del corr, NSD2 HMT inh)
CC(=O)Nc1ccc(S(=O)(=O)NNC(=S)NCC2CCCO2)cc1 (stereo unspecified)	ALR inh 90.0
CCc1ccccc1N(CC(=O)N1CCN(c2ccccc2)CC1)S(C)(=O)=O	ALR inh 98 (no result: Casp6 inh, F508del corr)
CC(C)(C)NC(=O)c1cccc2c1-c1ccccc1C2=O	F508del corr 10.1
S=c1[nH]ncn1/N=C/c1ccccn1	ALR inh 92.2 (no result: Casp6 inh, F508del corr)
CC(=O)N1c2ccc(S(=O)(=O)N(C)CC(=O)NCc3ccc(C)cc3)cc2CC1C (stereo unspecified)	Casp6 inh 71.6
COc1cccc(C(=O)Nc2cc3c(cc2N2CCCC2)n(C)c(=O)n3C)c1	ALR inh 99
Oc1ccc(C23CCCC2C2(CCCC2)c2ccc(O)cc2O3)c(O)c1 (stereo unspecified)	ALR inh 89.9, HIV Env fusion inconclusive
Clc1cccc(CSc2ccc(-c3ccco3)nn2)c1	ALR inh 98 (no result: PglD DTNB)
N#C[C@H]1[C@H](c2ccc(C#Cc3ccccc3F)cc2)[C@H](CO)N1C(=O)C1CCCC1	none (no result: ALR inh, PglD DTNB, HIV Env fusion, NSD2 HMT inh)
COc1cccc(C#Cc2ccc([C@H]3[C@@H](CO)N4C(=O)CN(C(C)=O)C[C@@H]34)cc2)c1	none (no result: ALR inh, PglD DTNB, HIV Env fusion, NSD2 HMT inh)
C=CCn1c(SCc2ccc(C(=O)O)cc2)nc2sc(C)c(C)c2c1=O	ALR inh 98.7 (no result: PglD DTNB)
CNC(=O)C[C@H]1CC[C@@H]2[C@@H](COc3ccc(NC(=O)c4ccc5c(c4)OCO5)cc3C(=O)N2C)O1	HIV Env fusion inconclusive (no result: Casp6 inh, ALR inh, NSD2 HMT inh)
O=C(O)CCCC(=O)N1N=C(c2c(-c3ccccc3)c3cc(Cl)ccc3[nH]c2=O)CC1c1cccs1 (stereo unspecified)	ALR inh 87 (no result: PglD DTNB)
CCOc1ccc(NC(=O)CCCc2cc(-c3ccc(OCC)cc3)on2)cc1	none (no result: Casp6 inh, F508del corr, NSD2 HMT inh)
O=C(O)c1sc(C(=O)O)c(-c2ccccc2)c1-c1ccccc1	none (no result: ALR inh, PglD DTNB)
Nc1cc(-c2ccccc2)nn1S(=O)(=O)c1ccc(Br)cc1	ALR inh 98.7 (no result: NSD2 HMT inh)
Nc1nc(SCc2ccc(Cl)cc2Cl)nc2nc3c(cc12)CCCC3	ALR inh 90 (no result: PglD DTNB, F508del corr)
CN(C)c1ccc(NC(=O)CC2NCCNC2=O)cc1 (stereo unspecified)	ALR inh 99 (no result: Casp6 inh, F508del corr)
CCOC(=O)N/N=C/c1ccc(OC)c(O)c1	ALR inh 94 (no result: PglD DTNB)
CCNC(=O)[C@H]1[C@H](CO)[C@H]2Cn3c(ccc(C4=CCCCC4)c3=O)[C@H]2N1Cc1ccccc1F	none (no result: ALR inh, HIV Env fusion, NSD2 HMT inh)
CC(C(=O)NCC(=O)Nc1ccc(F)c(F)c1F)N1CCN(c2ccc(O)cc2)CC1 (stereo unspecified)	ALR inh 99
O=C(CCN1C(=O)/C(=C\c2ccccc2)SC1=S)NCCCN1CCOCC1	none
CO[C@@H]1CN(C)C(=O)c2cc(NS(=O)(=O)CC(F)(F)F)ccc2OC[C@H](C)N(CC2CCCCC2)C[C@H]1C	none (no result: Casp6 inh, ALR inh, PglD DTNB, NSD2 HMT inh)
